# Test results reported in the supplement of paper PMC11172423.
# Values without a mark were called inactive.
# Legend:
# [1] = test system: Falciformispora senegalensis CBS197.79; assay: growth relative to untreated control; higher = less inhibition, active = 20 or less
# Summary of the method: (§1)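 For each test, a hyphal fragment suspension of M. mycetomatis MM55 or F. senegalensis CBS197.79 was prepared in colourless RPMI 1640 with L-glutamine and MOPS at 68–72% transmission at 660 nm. Exposure to compound at 100 or 25 µM ran for 7 days at 37 °C in 96-well plates, followed by viability reading with MTS (2 h, 490 nm) or resazurin (600 nm). Growth corresponds to metabolic activity relative to the untreated growth control after correction of both with a blank of medium and dye.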
# [2] = test system: Madurella mycetomatis MM55; assay: as above
# Summary of the method: as §1
Compound,growth ([1]; 25 µM) [%],growth ([1]; 100 µM),growth ([2]; 25 µM),growth ([2]; 100 µM)
COC(=O)C1=C(C)NC(C)=C(C(=O)OC)C1c1ccccc1[N+](=O)[O-],98.9,41.1%,89.7%,4.04% (active)
C[C@@H]1CS/C(=N\NC(=O)C(=O)[C@@H](NC(=O)C2CCCCCC2)C2CCOCC2)N1C,95.5,98.8%,88.8%,93.2%
NS(=O)(=O)c1cc2c(cc1Cl)NC=NS2(=O)=O,103,103%,108%,96.2%
Cc1cccnc1-c1noc(-c2ccccc2)n1,99.3,98%,49.2%,87.4%
NC(=O)C(c1ccccc1)(c1ccccc1)[C@@H]1CCN(CCc2ccc3c(c2)CCO3)C1,95.3,97.9%,106%,79.1%
COc1ccc(C(=O)N2CCC3(CC2)C(=O)N(CC(=O)NCC2CCCCC2)CN3c2ccccc2)c(OC)c1,91.9,85.8%,67.1%,50.8%
CC(C)CN(C[C@@H](O)[C@H](Cc1ccccc1)NC(=O)O[C@H]1CO[C@H]2OCC[C@H]21)S(=O)(=O)c1ccc(N)cc1,97.7,101%,130%,90.5%
CNC(=O)c1cc(Oc2ccc(NC(=O)Nc3ccc(Cl)c(C(F)(F)F)c3)c(F)c2)ccn1,109,101%,69.9%,74.4%
CO[C@@H](C(=O)N1Cc2[nH]nc(NC(=O)c3ccc(N4CCN(C)CC4)cc3)c2C1)c1ccccc1,103,102%,94%,77.7%
COc1cccc2c1CCCC2CCCN1CCN(C2CCCCC2)CC1 (centres undefined),101,103%,75.4%,68.7%
CC[C@H](NC(=O)c1cc2c(F)cccc2[nH]1)c1ccccc1,77.9,99%,8.07% (active),5.18% (active)
CN(C)CCOc1ccc2nc(-c3cccc(OCc4ccccc4)c3)[nH]c2c1C#N,50.2,11.4% (active),4.87% (active),5.16% (active)
Nc1nonc1-c1nc2c(-c3cccc(Cl)c3)nccc2n1CCCNC(=O)Cc1ccc(Cl)cc1,90,110%,80.5%,121%
CC(C)(C)c1nc(-c2cccc(NS(=O)(=O)c3c(F)cccc3F)c2F)c(-c2ccnc(N)n2)s1,101,104%,103%,82.4%
Cc1onc(-c2ccccc2)c1-c1ccc(S(N)(=O)=O)cc1,97,105%,117%,91.1%
COc1ccc(-c2cnc3c(-c4ccccc4)c(-c4ccccc4)nn3c2N)cc1OC,93.2,83.3%,86.3%,70.2%
CS(=O)(=O)c1ccc(-c2cnn3c2NC(c2cccc(S(=O)(=O)C4CC4)c2)CC3)cc1 (centres undefined),72.5,88.1%,97.1%,82.5%
CN(C)c1ncc2nc(Nc3cc(Cl)cc(C(F)(F)F)c3)n(C3CCNCC3)c2n1,102,99.5%,86.2%,5.43% (active)
FC(F)(F)c1cc(Cl)cc(Nc2nc3cnc(NC4CCOCC4)nc3n2C2CCNCC2)c1,93.9,79.8%,111%,5.14% (active)
OCCN1CCc2nc(NCc3ccc(F)cc3F)nc(NC34CC(C3)C4)c2CC1,69.4,19.8% (active),32.2%,5.18% (active)
CCC1=C(c2ccc(C)cc2)S(=O)(=O)N=C1N1CCC(C(=O)NCCN2CCCCC2C)CC1 (centres undefined),86.3,88.6%,88%,81.9%
